Assay [1] deals with Cellular tumor antigen p53 (Homo sapiens) (UniProt P04637). Nature of the assay: Primary qHTS for small molecule compounds that upregulate eGFP-tagged delta133p53alpha (in N-terminal) cells. (AID 2060322). Further: nearly all actives have a fitted effect of over 75% in size. Further: potency means the concentration at half of the fitted maximal effect.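 On activation: cells pre-induced with doxycycline then dosed without doxycycline; series mostly up to about 56 µM; 0% = DMSO vehicle and 100% = reference activator.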 The conditions noted are these: NCI-H358 eGFP-delta133p53alpha fluorescence, 24 h; activation: active compounds read high. A digest of the protocol: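 NCI-H358 cells pre-induced 24 h with 10 ng/ml doxycycline for eGFP-delta133p53alpha, plated dox-free and exposed 24 h at 37C to titrated compounds. Fixed, Hoechst-stained; gated GFP peak intensity by laser scanning cytometry, normalized to DMSO (0%) and 57.5 uM 5-azacytidine (100%).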
Cellular tumor antigen p53 (Homo sapiens), sequence (P04637 whole entry, looked up): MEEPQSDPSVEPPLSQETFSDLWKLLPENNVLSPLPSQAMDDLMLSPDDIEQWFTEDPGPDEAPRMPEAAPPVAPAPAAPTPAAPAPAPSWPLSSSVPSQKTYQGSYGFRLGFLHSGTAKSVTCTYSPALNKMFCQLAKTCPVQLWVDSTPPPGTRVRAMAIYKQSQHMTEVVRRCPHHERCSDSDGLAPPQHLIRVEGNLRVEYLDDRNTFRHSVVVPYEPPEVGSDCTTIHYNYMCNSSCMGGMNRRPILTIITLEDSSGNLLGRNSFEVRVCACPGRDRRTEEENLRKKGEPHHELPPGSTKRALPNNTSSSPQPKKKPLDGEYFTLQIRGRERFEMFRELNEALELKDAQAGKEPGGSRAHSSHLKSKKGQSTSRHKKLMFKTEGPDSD

The target in assay [2] is Aldehyde dehydrogenase, mitochondrial (Homo sapiens) (UniProt P05091). Description: qHTS for Inhibitors of the Aldehyde Dehydrogenase Family (ALDH2) Primary screen (AID 2061308).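 Further: plate controls were vehicle for no effect and reference inhibitor for full effect; nearly all actives have a fitted effect of over 55% in size.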
Assay [3] concerns the target Retinaldehyde dehydrogenase 3 (Homo sapiens) (UniProt P47895). Nature of the assay: qHTS for Inhibitors of the Aldehyde Dehydrogenase Family (ALDH1A3) Primary screen (AID 2061315).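 Further: plate controls were DMSO vehicle for no effect and reference inhibitor for full effect.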

Results filed as inconclusive are left out. A number with no mark means an inactive call. The source made the active and inactive calls. The call rests on the fitted dose curve; in most records, active means well fitted curve in the direction sought with a large enough effect; inconclusive means small, poorly fitted or top-dose-only effect, or another doubt; inactive means no such curve, though single readings can be large; an effect the other way counts as inactive or inconclusive. Numbered stars: 1 amine (or outer) side, 2 acyl side, 3 side chain; on linkers, the order of the positions; unused ones are H or OH. Square brackets hold non-standard residues; d marks the D form. Peptide text beside a SMILES is read from it. X2 = CC(C)=CCc1cc(C(O)C(N[*:1])C(=O)[*:2])ccc1O

Consider `C/C(=C\CCC(C(=O)O)C1CCC2(C)C3=C(CCC12C)C1(C)CCC(=O)C(C)(C)C1CC3)C(=O)O` (stereo not given), for which the activation in assay [1] is 1.53%. In addition, the Potency entry in assay [2] and in assay [3] was “inactive” each time.

Turning to `CC(=O)OC1C[C@@]2(C)[C@@H](CC[C@@H](C)[C@]23Cc2c(O)cc4c(c2O3)CNC4=O)C(C)(C)[C@@H]1O` (stereo not given in full), the activation in assay [1] is 9.92%. Moreover, the Potency result in assay [2] and in assay [3] was “inactive” in each case.

On to `C[C@H](NC(=O)CCc1nc2ccccc2c(=O)[nH]1)c1ccccc1`, for which the activation in assay [1] was 1%. Besides, the Potency entry in assay [2] and in assay [3] was “inactive” each time.

On to `Cc1cn2cc(C(=O)N(C)CCO)cc(NC3CCOc4cccc(C)c43)c2n1` (stereo not given), for which the activation in assay [1] is -10.3%. In addition, the Potency result in assay [2] and in assay [3] was “inactive” throughout.

For `COC(=O)C1=CO[C@@H](O[C@@H]2O[C@H](CO)[C@@H](O)[C@H](O)[C@H]2O)[C@@H]2[C@@](C)(O)[C@@H](OC(=O)/C=C/c3ccc(O)cc3)C[C@]12O`, the activation in assay [1] was -0.763%. For the same compound, the Potency result in assay [2] and in assay [3] was “inactive” each time.

Take `COc1ccccc1-c1c[nH]c2ncc(-c3cncc(C(=O)N(C)C)c3)cc12`: the Potency in assay [1] is 21.3 µM (active). Further, the Potency entry in assay [2] and in assay [3] was “inactive” in each case.

On to `CCC/C=C/C(=O)O[C@H]1CC(C)(C)CC2[C@@]13[C@H](O)C[C@]1(C)[C@@]2(CCC2[C@@]4(C)CC[C@H](O[C@@H]5O[C@H](C(=O)O)[C@@H](O)[C@H](O[C@@H]6O[C@H](CO)[C@H](O)[C@H](O)[C@H]6O[C@@H]6O[C@@H](C)[C@H](O)[C@@H](O)[C@H]6O[C@@H]6OC[C@](O)(CO)[C@H]6O)[C@H]5O[C@@H]5O[C@H](CO)[C@H](O)[C@H](O)[C@H]5O)C(C)(C)C4CC[C@]21C)O[C@H]3O` (stereo not given in full), for which the activation in assay [1] was -12.5%. The activity change, negative = inhibition in assay [2] is 11.6% [at 11.2 µM]; in assay [3], 11% [at 11.2 µM].

For the compound `COc1cc(O)cc2c1C(=O)OC(C)C2` (stereo not given), in assay [1], the activation is -13%. The Potency result in assay [2] and in assay [3] was “inactive” in each case.

As for `CC(C)=CC/C=C(\C)[C@H]1CC[C@]2(C)[C@@H]1[C@H](O)C[C@@H]1[C@@]3(C)CC[C@H](O)C(C)(C)[C@@H]3[C@@H](O[C@@H]3O[C@H](CO)[C@@H](O)[C@H](O)[C@H]3O)C[C@]12C`, the activation in assay [1] is 1.67%. In addition, the Potency result in assay [2] and in assay [3] was “inactive” throughout.

With `Cc1cc(CS(=O)(=O)c2ccccc2)cc(OCc2ccc(CN3CCCC3CO)cc2)c1` (stereo not given), the activation in assay [1] was 8.93%. The Potency result in assay [2] and in assay [3] was “inactive” in each case.

For the compound `CC(=O)OC[C@@]12[C@H](O)C[C@@H](C)[C@]3(C[C@@H](c4ccoc4)OC3=O)[C@H]1C[C@H](O)C[C@]21CO1`, the activation in assay [1] was 27.5%. The Potency entry in assay [2] and in assay [3] was “inactive” throughout.

As for `C/C=C(\C)C(=O)O[C@H]1[C@@H](O[C@]2(COC(=O)CC(C)C)O[C@H](COC(=O)C(C)C)[C@@H](OC(C)=O)[C@@H]2O)O[C@H](COC(C)=O)[C@@H](O)[C@@H]1O`, the activation in assay [1] is 10.7%. In addition, the Potency entry in assay [2] and in assay [3] was “inactive” in each case.

With `O=C(O)Cc1nn(Cc2nc3cc(C(F)(F)F)ccc3s2)c(=O)c2nccnc12`, the activation in assay [1] was -6.33%. Also, the Potency entry in assay [2] and in assay [3] was “inactive” throughout.

`CC(C)(C)NCCCNC(=O)c1cccc(Br)c1`: the activation in assay [1] was -8.59%. Besides, the Potency result in assay [2] and in assay [3] was “inactive” each time.

Turning to `CC(C)=CCc1cc(C(O)C2NC(=O)CNC(=O)C(Cc3c[nH]c4ccccc34)NC(=O)C3CCCN3C(=O)CNC(=O)C(C(C)C)NC(=O)CNC2=O)ccc1O` (stereo not given) (cyclo(G[X2]GVGPW); configuration not given here), the activation in assay [1] was -8.4%. In addition, the Potency entry in assay [2] and in assay [3] was “inactive” in each case.

With `COC(=O)Cn1nc(-c2cccc(OC)c2)c2ccccc21`, the activation in assay [1] is -1.67%. The Potency result in assay [2] and in assay [3] was “inactive” in each case.

As for `CC1CCCC[C@H]2C(=O)C=C[C@H](O)[C@@H]2CC(=O)O1` (stereo not given in full), the Potency in assay [1] is 23.9 µM (active). Moreover, the Potency result in assay [2] and in assay [3] was “inactive” each time.

On to `CC1=C(C)C(=O)OC(C(C)C2C(O)CC3C4C5OC5C5(O)CC(OC6OC(CO)C(O)C(O)C6O)CC(O)C5(C)C4CCC32C)C1` (stereo not given), for which, in assay [1], the activation is -6.87%. Also, the Potency entry in assay [2] and in assay [3] was “inactive” throughout.

`COc1cc(C(C)=O)ccc1O[C@@H]1O[C@H](CO[C@@H]2O[C@@H](C)[C@H](O)[C@@H](O)[C@H]2O)[C@@H](O)[C@H](O)[C@H]1O`: in assay [1], the activation is -13%. The Potency result in assay [2] and in assay [3] was “inactive” throughout.

`NC1CCC(Nc2cc(-c3cccc(NCc4cccc(F)c4)n3)c(Cl)cn2)CC1` (stereo not given): the Potency in assay [1] was 1.51 µM (active). In addition, the Potency entry in assay [2] and in assay [3] was “inactive” each time.

For `Cc1nc(N2CCN(C(=O)c3ccco3)CC2)c2c3c(sc2n1)CCCC3`, the activation in assay [1] was -12.9%. Further, the Potency entry in assay [2] and in assay [3] was “inactive” in each case.

As for `CC(O)C(O)/C=C/C=C/C(=O)O[C@@H]1C=C2COC(=O)[C@]2(O)[C@@]2(C)CCCC(C)(C)C12` (stereo not given in full), the activation in assay [1] is -18.3%. The Potency result in assay [2] and in assay [3] was “inactive” in each case.

With `COc1ccccc1NC(=O)OCC1CCN(C(=O)OC(C)(C)C)CC1`, the activation in assay [1] is -5.67%. The Potency result in assay [2] and in assay [3] was “inactive” each time.

Take `COC(=O)/C=C/c1ccc(O[C@@H]2O[C@H](CO)[C@@H](O)[C@H](O)[C@H]2O)cc1`: in assay [1], the activation was -8.04%. In addition, the Potency entry in assay [2] and in assay [3] was “inactive” in each case.

`CC(=O)O[C@@H]1c2c(C)coc2C(=O)[C@@]23O[C@@H]2CC[C@H](C)[C@@]13C`: the activation in assay [1] was -2.68%. For the same compound, the Potency entry in assay [2] and in assay [3] was “inactive” throughout.

Source of the values: PubChem BioAssay (NCATS).
